# Source: PubChem BioAssay (NCATS)
# Where “and” joins values, the source holds several entries; their conditions need not be identical. Equal values may be shown once. Results filed as inconclusive are left out. Calls of active or inactive are those of the source. Unless noted, calls come from the whole dose curve; as a rule, active = well fitted curve in the direction sought with a large enough effect; inconclusive = small, poorly fitted or top-dose-only effect, or another doubt; inactive = no such curve, though single readings can be large; an effect the other way counts as inactive or inconclusive.
# Legend:
# [1] = Cell Viability - LYMP1-002 - Assay at 24 hr (AID 993); note: % is set by controls: 0 for no effect and ±100 for the full control effect
# Method in brief: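 qHTS cytotoxicity at 24 h: CellTiter-Glo ATP luminescence in lymphoblastoid line LYMP1-002 incubated with compound at 37 °C. Concentration-response modeled with the Hill equation for AC50; tetraoctylammonium bromide served as positive control.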
# [2] = Cell Viability - LYMP1-002 - Assay at 40 hr (AID 994); note: nearly all actives have a fitted effect of over 60% in size; note: potency is the fitted concentration of half-maximal effect
# Method in brief: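 Cytotoxicity was read as loss of cellular ATP (CellTiter-Glo luminescence) after 40 hr compound exposure at 37 C of 2500 LYMP1-002 lymphoblastoid cells per well. Concentration-response data were fitted with the standard Hill equation to give AC50.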
# [3] = Validation of Assay for Modulators of Lamin A Splicing (AID 1459; active = well fitted curve in the direction sought with a large enough effect in the signal ratio; the % refers to the signal ratio;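 note: cells exposed to compound for two days before reading; 0% is about no effect; ratio rise marks activators and ratio drop marks inhibitors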)
# Excerpt: Hutchinson-Gilford Progeria Syndrome (HGPS) is a pediatric premature aging disease caused by a spontaneous mutation in the lamin A/C (LMNA) gene. The mutation activates a cryptic splice site in the LMNA pre-mRNA which results in production of a pre-lamin A protein that cannot be processed properly. The mutant protein accumulates in the nucleus and negatively affects numerous cellular functions. Correction of the splicing defect in HGPS patient cells using a targeted oligonucleotide (exo11) leads to reversal of the cellular disease phenotypes. To identify small molecule modulators of aberrant LMNA splicing, a homogenous assay was constructed in HeLa cells that used a GFP containing minigene to report on correction of aberrant splicing in lamin A and a RFP (DsRed2) to report on cell viability, uniformity and nonspecific effects on the assay signal. This assay was adapted to laser-scanning microplate cytometry (Acumen, TTP Labtech) where miniaturization of the assay to a 1,536-well plate format was possible.
# Bowen, W. P.; Wylie, P. G. Application of Laser-Scanning Fluorescence Microplate Cytometry in High Content Screening. Assay Drug Dev Technol 2006;4:209-221.
# Scaffidi P, Misteli T. Reversal of the cellular phenotype in the premature aging disease Hutchinson-Gilford progeria syndrome. Nat. Med. 2005;11:440-445.
# NCGC Assay Protocol Summary:
# Reagents/Controls: Stable clones expressing DsRed2 and lamin A-EGFP were generated by Cell and Molecular Technologies in S3 HeLa cells.
# HeLa cells were prepared for the assay when they were 70-90% confluent. The cells were counted and resuspended in Opti-MEM I (no phenol red; Gibco), 2% FBS, 1% penicillin/ streptomycin (Gibco) at concentration of 120 cells/uL concentration. The suspension was passed through a Falcon basket filter with pore size 40um (Beckton Dickson).
# Control titrations: column […] 1536-well plate contained a sixteen point titration (1:2 dilutions) in duplicate of ancitabine (Sigma: A8598) beginning at 40 uM final concentration. Column 2 contained a sixteen point titration (1:2 dilutions) of cycloheximide beginning at 1.4 mM final concentration. Column 3 contained ancitabine at 40 uM and column 4 contained was the vehicle control (0.5% DMSO final concentration).
# 5 uL of HeLa cells were plated in Aurora LoBase black clear bottom (cyclic-olefin polymer) 1536-well plates at a final density of 600 cells/well. Controls and library compounds were added with a 1536-well pin array using the Kalypsys pin-tool. The plates were then incubated for 48 hrs in a cell-culture incubator (37 °C; 5% CO2, 98% humidity). Following incubation the plates were read on the Acumen Explorer using the 488 nm laser. Data was collected on objects between 10 and 100 um in size. Cell objects were defined by a 15 um width x 10 um depth filter. The ratio of the total object intensity in PMT1 (500-530 nm emission; GFP) over PMT3 (575-640 nm emission; RFP) was calculated for analysis.
# Keywords: NIH Roadmap, MLSCN, MLI, MLSMR, qHTS, NCGC, lamin A, Progeria, RNA splicing.
# [4] = qHTS Assay for Lipid Storage Modulators (AID 1519; calls by dose curve; for activity change, negative = inhibition: % is set by controls: 0 for no effect and ±100 for the full control effect); settings: Drosophila S3 cells, BODIPY lipid droplet/cell ratio, laser cytometry, cells loaded with oleic acid
# Method in brief: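 Cells seeded at 5,000 per well were treated with compounds over a concentration series and loaded with oleic acid (400 uM, as added). Lipid droplet fluorescence (488 nm excitation, 500-530 nm channel) was read by laser-scanning cytometry and normalized to 20 uM Triacsin C.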
# [5] = target: DNA repair nuclease/redox regulator APEX1 (Homo sapiens) (UniProt P27695); experiment: qHTS Validation Assay for Inhibitors of the Human Apurinic/apyrimidinic Endonuclease 1 (APE1) (AID 1705;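 note: TAMRA fluorescence gain over two minutes as APE1 cuts a quenched THF abasic duplex; % is set by controls: 0 for no effect and ±100 for the full control effect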)
# Method in brief: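 Read-out: TAMRA fluorescence (525 nm ex, 598 nm em) from cleavage of a quenched THF abasic-site duplex, 50 nM final; activity taken as intensity change between third and first of three reads 60 s apart.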
# [6] = Counterscreen for APE1 Inhibitors: Fluorescent Dye Displacement Validation Assay (AID 1707);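 note: plate controls were ThO with dsDNA and no compound for no effect and ThO without dsDNA for full effect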
# Method in brief: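 Counterscreen flags promiscuous DNA binders: compounds displacing ThO from duplex DNA (abasic THF site, 50 nM) reduce 540 nm emission (480 nm excitation). ThO 250 nM final; Tris-HCl pH 7.5 with NaCl, MgCl2 and Tween-20.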
# [7] = target: Endonuclease 4 (Escherichia coli (strain K12)) (UniProt P0A6C1); experiment: Counterscreen for APE1 Inhibitors: qHTS Validation Assay for Inhibitors of Endonuclease IV (AID 1708); note: % is set by controls: 0 for no effect and ±100 for the full control effect
# Method in brief: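 Incision of a double-stranded 50 nM TAMRA/BHQ-2 abasic substrate was followed kinetically (525/598 nm, reads every 60 s) after 15 min enzyme–compound preincubation with 2 nM EndoIV in pH 7.5 Tris buffer with MgCl2, DTT and Tween-20; concentration-response format.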
# [8] = target: alpha-glucosidase (Oryza sativa, rice) (UniProt Q653V4); experiment: Counterscreen for Glucocerebrosidase Inhibitors: qHTS Assay for Rice alpha-Glucosidase at pH 5.0 (AID 997);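 note: 0% = full activity with enzyme and -100% = basal without enzyme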
# Method in brief: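 Endpoint fluorogenic assay at pH 5.0: compounds (0.7 nM to 77 uM) titrated against 4 nM rice enzyme and 400 uM 4-MU-alpha-glucoside for 20 min at room temperature; NaOH/glycine stop, read ex 365/em 440 nm, Hill-fitted AC50.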
# [9] = target: Alpha-galactosidase (Coffea arabica) (UniProt Q42656); experiment: Counterscreen for Glucocerebrosidase Inhibitors: qHTS Assay for Coffee Bean alpha-Galactosidase at pH 5.9 (AID 998);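 note: plate controls were uninhibited enzyme for no effect and no-enzyme basal signal for full effect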
# Method in brief: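 Fluorogenic 4-MU substrate hydrolysis, 80 uM substrate and 2 nM coffee bean alpha-galactosidase, pH 5.9 citrate buffer, 20 min at room temperature, then NaOH/glycine stop. Titration 0.7 nM–77 uM, normalized to no-enzyme and enzyme controls, AC50 via Hill equation.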
# [10] = qHTS for differential inhibitors of proliferation of Plasmodium falciparum line 7G8 (AID 1815);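 note: parasite growth measured after three days of incubation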; note: potency is the fitted concentration of half-maximal effect;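 for activity change, negative = inhibition: plate controls were vehicle wells for no effect and reference inhibitor wells for full effect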
# [11] = measured here: cell count channel max response
# [12] = measured here: lipid channel max response
# Sequence of Alpha-galactosidase (Coffea arabica) (Q42656 whole entry, looked up): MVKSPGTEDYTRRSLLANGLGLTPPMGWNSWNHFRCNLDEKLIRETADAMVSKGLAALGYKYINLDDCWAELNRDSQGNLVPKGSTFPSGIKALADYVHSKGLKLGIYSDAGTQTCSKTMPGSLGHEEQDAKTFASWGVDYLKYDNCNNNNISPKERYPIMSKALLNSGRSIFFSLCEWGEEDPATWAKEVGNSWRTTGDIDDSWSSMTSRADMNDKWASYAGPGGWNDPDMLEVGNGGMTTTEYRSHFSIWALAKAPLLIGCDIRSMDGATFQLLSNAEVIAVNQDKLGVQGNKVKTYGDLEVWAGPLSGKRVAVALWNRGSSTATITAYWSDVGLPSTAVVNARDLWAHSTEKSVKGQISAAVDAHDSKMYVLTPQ
# Sequence of DNA repair nuclease/redox regulator APEX1 (Homo sapiens) (P27695 whole entry, looked up): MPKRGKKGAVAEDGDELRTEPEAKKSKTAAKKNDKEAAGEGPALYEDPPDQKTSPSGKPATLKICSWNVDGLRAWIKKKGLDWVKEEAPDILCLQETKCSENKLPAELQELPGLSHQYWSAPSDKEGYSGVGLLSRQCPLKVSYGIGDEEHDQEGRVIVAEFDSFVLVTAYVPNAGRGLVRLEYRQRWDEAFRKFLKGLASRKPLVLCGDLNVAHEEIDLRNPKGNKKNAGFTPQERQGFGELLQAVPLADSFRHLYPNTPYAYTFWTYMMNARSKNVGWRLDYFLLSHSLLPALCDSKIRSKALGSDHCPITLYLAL
smiles,measurement,setting,value
COC(=O)C(c1ccccc1)C1CCCCN1 (centres undefined),Potency,[1],inactive
same,Potency,[2],inactive
CC(NC(C)(C)C)C(=O)c1cccc(Cl)c1 (centres undefined),outcome,[3],inactive
same,"activity change, negative = inhibition",[4]; at 57.5 µM (top of the series),9.02% (inactive) and 0.884% (inactive)
same,max response,[4]; [11],11.7% and -20.3%
same,max response,[4]; [12],23.1% and -17.7%
same,Potency,[5],inactive
same,outcome,[6],inactive
same,outcome,[7],inactive
NC(=O)c1cc([N+](=O)[O-])cc([N+](=O)[O-])c1,"activity change, negative = inhibition",[4]; at 57.5 µM (top of the series),2.42% (inactive)
same,max response,[4]; [11],0.174%
same,max response,[4]; [12],7.25%
CCC1(CC)C(=O)C=CNC1=O,"activity change, negative = inhibition",[4]; at 25.7 µM (top of the series),-2.39% (inactive)
same,"activity change, negative = inhibition",[4]; at 57.5 µM (top of the series),5.04% (inactive)
same,max response,[4]; [11],-5.28% and 19.1%
same,max response,[4]; [12],-7.28% and 25.2%
O=c1[nH]oc2c1CCNC2,outcome,[8],inactive
same,outcome,[9],inactive
same,"activity change, negative = inhibition",[4]; at 25.7 µM (top of the series),-3.52% (inactive)
same,"activity change, negative = inhibition",[4]; at 57.5 µM (top of the series),-0.0762% (inactive) and 5.91% (inactive)
same,max response,[4]; [11],-6.88% and 7.61% and 14.4%
same,max response,[4]; [12],-10.1% and 10.3% and 21.9%
same,Potency,[5],inactive
same,outcome,[6],inactive
same,Potency,[10],inactive
CC[N+](CC)(CC)CCOc1cccc(OCC[N+](CC)(CC)CC)c1OCC[N+](CC)(CC)CC,outcome,[9],inactive
same,"activity change, negative = inhibition",[4]; at 25.7 µM (top of the series),0.548% (inactive)
same,max response,[4]; [11],-4.51%
same,max response,[4]; [12],-4.34%
same,outcome,[7],inactive
Cn1c(=O)c2[nH]cnc2n(C)c1=O,outcome,[9],inactive
same,"activity change, negative = inhibition",[4]; at 25.7 µM (top of the series),-0.949% (inactive) and -1.67% (inactive)
same,"activity change, negative = inhibition",[4]; at 57.5 µM (top of the series),8.67% (inactive)
same,max response,[4]; [11],-7.33% and -5.65% and 13.2%
same,max response,[4]; [12],-6.71% and -6.91% and 31.3%
same,outcome,[6],inactive
CC(C)(C)NCC(O)c1ccccc1Cl (centres undefined),"activity change, negative = inhibition",[4]; at 57.5 µM (top of the series),6.93% (inactive) and 0.29% (inactive)
same,max response,[4]; [11],-1.25% and 42.1%
same,max response,[4]; [12],8.8% and 40.7%
same,Potency,[5],inactive
same,outcome,[6],inactive
same,outcome,[7],inactive
same,Potency,[10],5.62 µM (active)
Clc1cccc(SC2CCNCC2)n1,"activity change, negative = inhibition",[4]; at 57.5 µM (top of the series),-5.67% (inactive)
same,max response,[4]; [11],-24.9%
same,max response,[4]; [12],-29.2%
CCC1(c2ccc(N)cc2)CCC(=O)NC1=O (centres undefined),outcome,[3],inactive
same,Potency,[5],inactive
same,outcome,[6],inactive
same,outcome,[7],inactive
same,Potency,[10],inactive
COc1c2c(cc3c1OCO3)CCN(C)C2,"activity change, negative = inhibition",[4]; at 25.7 µM (top of the series),1.64% (inactive)
same,max response,[4]; [11],2.73%
same,max response,[4]; [12],3.88%
COP(=S)(OC)Oc1ccc(SC)c(C)c1,Potency,[1],inactive
same,Potency,[2],inactive
same,"activity change, negative = inhibition",[4]; at 57.5 µM (top of the series),5.63% (inactive)
same,max response,[4]; [11],23%
same,max response,[4]; [12],29.4%
O=C(O)CCCc1ccc(N(CCCl)CCCl)cc1,Potency,[1],inactive
same,Potency,[2],25.1 µM (active)
same,outcome,[8],inactive
same,outcome,[9],inactive
same,"activity change, negative = inhibition",[4]; at 25.7 µM (top of the series),2.25% (inactive)
same,"activity change, negative = inhibition",[4]; at 57.5 µM (top of the series),2.66% (inactive)
same,max response,[4]; [11],-7.28% and 5.28%
same,max response,[4]; [12],-5.54% and 10.7%
same,Potency,[5],inactive
same,outcome,[6],inactive
same,outcome,[7],inactive
NC(=O)CS(=O)C(c1ccccc1)c1ccccc1 (centres undefined),"activity change, negative = inhibition",[4]; at 57.5 µM (top of the series),4.67% (inactive)
same,max response,[4]; [11],3.09%
same,max response,[4]; [12],10.7%
CN1C(=O)CCS(=O)(=O)C1c1ccc(Cl)cc1 (centres undefined),"activity change, negative = inhibition",[4]; at 57.5 µM (top of the series),6.74% (inactive) and -0.559% (inactive)
same,max response,[4]; [11],18.4% and 40.6%
same,max response,[4]; [12],26.5% and 41.1%
same,outcome,[6],inactive
same,outcome,[7],inactive
same,Potency,[10],inactive
